A selection: hits, their analogues and other compounds. The true share with any hit is near 2.8%.
Beta2AR agonist – agonists of human beta-2 adrenergic receptor inducing internalization. P07550. Am2.2-beta2AR cells, FAP receptor internalization, flow cytometry. response, % (no concentration beside the values). hit rate 0.43% among 340,000. AID 504454;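 active = response above a set limit, near 3 SD of response in nonfluorescent compounds, cut at about 42% in these data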
Target sequence (P07550 whole entry, looked up): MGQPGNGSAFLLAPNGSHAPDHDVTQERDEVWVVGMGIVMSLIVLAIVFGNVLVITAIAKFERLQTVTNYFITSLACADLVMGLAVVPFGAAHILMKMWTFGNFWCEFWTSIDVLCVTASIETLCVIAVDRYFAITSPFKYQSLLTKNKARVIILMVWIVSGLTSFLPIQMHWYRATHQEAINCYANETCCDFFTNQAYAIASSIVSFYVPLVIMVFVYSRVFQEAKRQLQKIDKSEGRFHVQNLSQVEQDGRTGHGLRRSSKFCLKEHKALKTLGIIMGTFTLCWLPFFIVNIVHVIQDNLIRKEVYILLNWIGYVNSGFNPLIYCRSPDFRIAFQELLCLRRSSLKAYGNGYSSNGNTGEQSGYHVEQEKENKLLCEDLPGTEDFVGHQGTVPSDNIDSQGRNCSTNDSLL
HIF-2a inh – inhibitors of HIF-2a; 786-0 RCC cells HIF-2a reporter, luciferase luminescence, overnight; inhibition, % at 18.8 µM; hit rate 0.72% among 360,000; AID 624352;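 active = inhibition of the luminescence signal of 40% or more relative to plate controls, in a single-dose primary screen at 18.75 µM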
KKLEB tox – reduces viability of KKLEB cystic fibrosis airway cells; activity change (cytotoxicity), % at 5 µM; AID 602141; KKLEB CF airway cells viability, ATPlite luminescence, overnight; active compounds read low; cells stimulated with P. aeruginosa culture filtrate; hit rate 0.36% among 360,000;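 active = corrected activity change at or below -50% at 5 µM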
CF NFkB inh – cystic fibrosis NF-kB activation inhibition; KKLEB NF-kB-GFP reporter, PAF-induced, GFP fluorescence overnight; inhibition, % at 5 µM; hit rate 0.86% among 360,000; AID 588850;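 active = at least 50% inhibition at 5 µM, scaled per plate between neutral and stimulator controls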;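 note: PAF is a Pseudomonas aeruginosa culture filtrate used as stimulus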
Peg3 promoter – reduces Peg3 promoter-driven luciferase expression in HeLa; HeLa PEG-Prom luciferase reporter, luminescence, overnight; hit rate 1.7% among 360,000; inhibition, % at 20 µM;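 active = inhibition of at least 50% at 20 µM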
TRPM1 prom inh – inhibitors of MITF-driven TRPM1 promoter in melanoma cells; hit rate 0.83% among 330,000; SK-MEL-5 TRPM1 promoter luciferase, 24 h; AID 488899; inhibition, % at 12.5 µM;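 active = mean inhibition across replicates of 60% or more, whatever share of single replicates reaches that level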
B2AR ag CP1 – activates human beta-2 adrenergic receptor. shares compounds with Beta2AR agonist. Am2.2-beta2AR cells, FAP surface receptor, flow cytometry; active compounds read low. percent response (surface receptor), % at 10 µM. hit rate 25% among 1,100. AID 540358;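 active = surface receptor percent response at or below 58%, roughly 3 SD from nonfluorescent compounds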
FAP fluor counter – counter-screen for beta-2AR agonists: fluorescence in Am2.2 cells; shares compounds with Beta2AR agonist; AID 588765; calls only at 10 µM; FAP fluorogen flow cytometry, fluorescence counterscreen; active compounds read low; 1,100 tested, under 10 active;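 active = percent response below a set limit in fluorescence channel 1 and below 50% in channel 8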
Each line names hits and unclear results; the compound was inactive in the other large screens (follow-up assays come after a bar, where shown); ! = repeats disagree.

O=C(Nc1nc(-c2ccco2)cs1)c1ccccc1	Beta2AR agonist 43 | B2AR ag CP1 inactive | FAP fluor counter inactive
CC(C)c1nc2oc3c(N(C)CCO)ncnc3c2c2c1CCC2	none | B2AR ag CP1 inactive | FAP fluor counter inactive
CCCCc1c(-c2ccc(F)cc2)ncn1CCc1ccccc1OC	none (no result: Beta2AR agonist, KKLEB tox, CF NFkB inh, Peg3 promoter, TRPM1 prom inh)
C[C@@H](NCCc1ccc(O)cc1)[C@@H](O)c1ccc(O)cc1	none | B2AR ag CP1 inactive | FAP fluor counter inactive
Cc1cccc2nc(COc3ccc4ccccc4c3Br)cn12	Beta2AR agonist 98 | B2AR ag CP1 26 | FAP fluor counter inactive
CN(C)CCCn1c(SCC(=O)N2c3ccccc3Sc3ccccc32)nc2ccccc2c1=O	Beta2AR agonist 49, Peg3 promoter 107 | B2AR ag CP1 inactive | FAP fluor counter inactive
Cc1ccc(CNC(=O)CCCCn2c(=O)[nH]c3ccsc3c2=O)cc1	none | B2AR ag CP1 inactive | FAP fluor counter inactive
CCC(NC(C)C)C(O)c1ccc(O)c(O)c1 (stereo not drawn)	none | B2AR ag CP1 42 | FAP fluor counter inactive
Cc1ccc(Cn2c(=N)n(CC(=O)c3ccc([N+](=O)[O-])cc3)c3ccccc32)cc1	Beta2AR agonist 100, KKLEB tox -61, Peg3 promoter 102, TRPM1 prom inh 98 | B2AR ag CP1 23 | FAP fluor counter active
Cc1ccccc1C(=O)OC1CCCN(C)C1 (stereo not drawn)	Beta2AR agonist 49 | B2AR ag CP1 inactive | FAP fluor counter inactive
CCOc1ccc(NC(=O)Cn2nnc(-c3ccccc3NC(=O)C3CC3)n2)cc1	none | B2AR ag CP1 inactive | FAP fluor counter inactive
COc1ccc(C2/C=C\CN(C(=O)c3ccccc3)[C@H](Cc3ccccc3)C(=O)N2Cc2ccc(F)cc2)cc1 (stereo partly drawn)	none | B2AR ag CP1 inactive | FAP fluor counter inactive
O=C(OCc1ccccc1)N1CCC2CC1c1ccc(Cl)cc12 (stereo not drawn)	none (no result: Beta2AR agonist, TRPM1 prom inh)
CC(CCc1ccc(O)cc1)NCCC(c1ccccc1)c1ccccc1 (stereo not drawn)	none | B2AR ag CP1 inactive | FAP fluor counter inactive
CC(=O)Nc1ccc2c(c1)C(N1CC3CCC(CC3)C1)c1ccccc1-2 (stereo not drawn)	Beta2AR agonist 43 | B2AR ag CP1 inactive | FAP fluor counter inactive
CC(C)(C)NC(=O)C(c1ccccc1F)n1c(=O)c(-c2cc3ccccc3[nH]2)nc2ccccc21 (stereo not drawn)	none (no result: Beta2AR agonist, KKLEB tox, CF NFkB inh, Peg3 promoter, TRPM1 prom inh)
Cc1nn(C)c(C)c1/C=N/NC(=O)C(C)(C)Oc1ccc(Cl)cc1	none
CCCc1cc(Nc2cccc(OCC)c2)n2ncnc2n1	Beta2AR agonist 49 | B2AR ag CP1 inactive | FAP fluor counter inactive
COc1ccc(-c2nn(-c3ccccc3)cc2/C=N/NC(=S)NC(C)C)cc1OC	none
CCN1CCN(c2ccc(S(=O)(=O)N3CCCCC3)cc2NC(=O)c2ccccc2)CC1	none
N#Cc1cccc(NC(=O)c2cc(C3CCCCN3C(=O)c3ccccn3)on2)c1 (stereo not drawn)	none (no result: Beta2AR agonist, TRPM1 prom inh)
C=CCN1C(=O)c2oc3ccccc3c(=O)c2C1c1ccc(O)c(OC)c1 (stereo not drawn)	none | B2AR ag CP1 inactive | FAP fluor counter inactive
O=C(CC1c2ccccc2C=C(c2ccsc2)N1c1ccc(-c2cccnc2)cc1)C1CC1 (stereo not drawn)	none (no result: Beta2AR agonist, KKLEB tox, CF NFkB inh, Peg3 promoter, TRPM1 prom inh)
COc1ccc(NC(=O)Cn2nnc(-c3ccccc3NC(=O)C3CC3)n2)cc1	none | B2AR ag CP1 inactive | FAP fluor counter inactive
COc1ccccc1C(C)Nc1nc(-c2cccnc2)nc2ccccc12 (stereo not drawn)	none | B2AR ag CP1 inactive | FAP fluor counter inactive
c1ccc(CNc2nc(N3CCN(Cc4ccccc4)CC3)nc3ccccc23)cc1	Peg3 promoter 65 (no result: TRPM1 prom inh) | B2AR ag CP1 inactive | FAP fluor counter inactive
COC(=O)c1ccc(Cn2c(C)c(C(=O)NCc3ccco3)sc2=O)o1	none (no result: Beta2AR agonist, TRPM1 prom inh)
CC(=O)Nc1cccc(-c2ccnc3c2CC(C(=O)NCCC(F)(F)F)O3)c1 (stereo not drawn)	none (no result: Beta2AR agonist, TRPM1 prom inh)

Source: PubChem BioAssay (several laboratories)
